Measured values: PubChem BioAssay (NCI)
Several values for one entry are separate records, joined by “and”; a condition that tells them apart may be missing. Equal values may be shown once. About 79,000 compounds went through this panel and 15% of them were active in at least one assay; those are over-represented in the sample as a whole. Activity calls are given as the source filed them. Rule as the data show it: active = growth inhibition above about 70%; inactive = the rest.

Assays:
[1] = NCI Yeast Anticancer Drug Screen. Data for the rad52 strain (AID 147);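 also: 0% = growth of vehicle-treated control cultures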; conditions: S. cerevisiae rad52 mutant growth inhibition, stronger effect = higher value
Procedure, shortened: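 Yeast strain carrying a DNA damage repair alteration was exposed to test compounds. Growth inhibition was measured relative to vehicle-treated controls.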

[2] = NCI Yeast Anticancer Drug Screen. Data for the wt1 strain (AID 149);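 also: 0% = growth of vehicle-treated wt1 cultures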; conditions: S. cerevisiae wt1 strain (SPY 50644) growth inhibition, stronger effect = higher value
Procedure, shortened: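 Vehicle-normalised growth inhibition; strain wt1; compound exposure.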

[3] = NCI Yeast Anticancer Drug Screen. Data for the mgt1 strain (AID 153); conditions: S. cerevisiae mgt1 mutant growth inhibition, stronger effect = higher value
Procedure, shortened: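 Yeast mgt1 strain (DNA repair/cell-cycle alteration panel) exposed to compounds; growth inhibition measured relative to vehicle-treated controls.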

[4] = NCI Yeast Anticancer Drug Screen. Data for the rad50 strain (AID 155);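 also: 0% = growth of vehicle-only cultures of the same strain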; conditions: S. cerevisiae rad50 strain growth inhibition, stronger effect = higher value
Procedure, shortened: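 A DNA repair-deficient yeast mutant serves as the test organism; compound-induced growth inhibition is calculated against vehicle-treated cells.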

[5] = NCI Yeast Anticancer Drug Screen. Data for the mec2-1 strain (AID 157); conditions: S. cerevisiae mec2-1 strain, stronger effect = higher value
Procedure, shortened: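 mec2-1 yeast strain, carrying an alteration in DNA damage repair or cell cycle control, was exposed to compounds; growth inhibition was measured relative to vehicle-treated controls.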

[6] = NCI Yeast Anticancer Drug Screen. Data for the rad14 strain (AID 159);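 also: 0% = growth of vehicle-treated control cultures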; conditions: S. cerevisiae rad14 strain growth inhibition, stronger effect = higher value
Procedure, shortened: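 Vehicle-treated cultures served as the baseline for growth inhibition of a DNA repair-mutant yeast strain exposed to each compound.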

[7] = NCI Yeast Anticancer Drug Screen. Data for the sgs1 mgt1 strain (AID 161);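 also: 0% = growth of cultures given vehicle only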; conditions: S. cerevisiae sgs1 mgt1 strain, stronger effect = higher value
Procedure, shortened: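 Percent growth inhibition was derived by comparing compound-exposed mutant yeast with vehicle-exposed cultures. The strain carries alterations in DNA damage repair.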

[8] = NCI Yeast Anticancer Drug Screen. Data for the CLN2oe strain (AID 163);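 also: 0% = growth of vehicle-only control cultures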; conditions: S. cerevisiae CLN2oe strain, stronger effect = higher value
Procedure, shortened: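 Yeast cells carrying a defined cell-cycle control alteration were exposed to test compounds. Growth inhibition was scored against vehicle-treated control cultures.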

[9] = NCI Yeast Anticancer Drug Screen. Data for the cln2 rad14 strain (AID 165);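 also: 0% = growth equal to vehicle treated cultures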; conditions: S. cerevisiae cln2 rad14 strain, stronger effect = higher value
Procedure, shortened: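 Yeast carrying cln2 and rad14 alterations (cell cycle control and DNA damage repair) were exposed to compounds. Growth inhibition was measured against vehicle-treated controls.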

[10] = NCI Yeast Anticancer Drug Screen. Data for the bub3 strain (AID 167); conditions: S. cerevisiae bub3 mutant strain, stronger effect = higher value
Procedure, shortened: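 Inhibition values come from growth of compound-treated mutant yeast normalised to vehicle-treated controls.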

[11] = NCI Yeast Anticancer Drug Screen. Data for the wt2 strain (AID 169);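 also: 0% = growth of vehicle-treated yeast cultures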; conditions: S. cerevisiae wt2 strain growth inhibition, stronger effect = higher value
Procedure, shortened: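 Yeast cells were exposed to test compounds, and growth inhibition was measured relative to vehicle-treated controls.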

[12] = NCI Yeast Anticancer Drug Screen. Data for the mlh1 strain (AID 171);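 also: 0% = growth of vehicle-treated control cultures of the same strain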; conditions: S. cerevisiae mlh1 strain growth inhibition, stronger effect = higher value
Procedure, shortened: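 Yeast carrying a defined genetic alteration in DNA damage repair or cell cycle control were exposed to test compounds. Growth inhibition was measured relative to vehicle-treated controls.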

[13] = NCI Yeast Anticancer Drug Screen. Data for the sgs1 strain (AID 173);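 also: 0% = growth of vehicle-only control cultures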; conditions: S. cerevisiae sgs1 mutant, stronger effect = higher value
Procedure, shortened: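 Yeast mutant strains carrying defined defects in DNA damage repair or cell cycle control were exposed to test compounds. Growth inhibition was scored against vehicle-treated controls.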

[14] = NCI Yeast Anticancer Drug Screen. Data for the mlh1 rad18 strain (AID 175); conditions: S. cerevisiae mlh1 rad18 strain growth inhibition, stronger effect = higher value
Procedure, shortened: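 Growth inhibition of the yeast strain was measured after compound exposure and expressed relative to vehicle-treated controls. The strain carries defined defects in DNA damage repair.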

[15] = NCI Yeast Anticancer Drug Screen. Data for the rad18 strain (AID 177); conditions: S. cerevisiae rad18 mutant growth inhibition, stronger effect = higher value
Procedure, shortened: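 Yeast carrying a defined DNA damage repair alteration were exposed to compounds. Growth inhibition was expressed relative to vehicle-treated controls.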

[16] = NCI Yeast Anticancer Drug Screen. Data for the rad50EPP+ strain (AID 151);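 also: 0% = growth of vehicle-treated control cultures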; conditions: S. cerevisiae rad50 mutant strain, stronger effect = higher value
Procedure, shortened: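 Yeast strain carrying rad50 alteration (rad50EPP+) exposed to compounds; growth inhibition measured relative to vehicle-treated controls.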

[17] = at 5.0 µM (retest, dose inferred, filed as 0.5)
[18] = at 50.0 µM (retest, dose inferred, filed as 5.0)

Measured: growth inhibition

CCc1cccc(C(C)C)c1NC1=C([n+]2ccc(C)cc2)C(=O)c2ccccc2C1=O
inactive: [1]; at 1.2 µM 2% | [1]; at 3.7 µM 5% | [1]; at 11.0 µM 12% | [1]; at 33.0 µM 42% | [2]; at 1.2 µM -2% | [2]; at 3.7 µM -2% | [2]; at 11.0 µM -4% | [2]; at 33.0 µM -3% | [2]; at 100.0 µM 6% | [3]; at 1.2 µM 0% | [3]; at 3.7 µM -1% | [3]; at 11.0 µM -1% | [3]; at 33.0 µM 4% | [3]; at 100.0 µM 11% | [4]; at 1.2 µM -2% | [4]; at 3.7 µM 0% | [4]; [17] 37% | [4]; at 11.0 µM 25% | [4]; at 33.0 µM 63% | [5]; at 1.2 µM -1% | [5]; at 3.7 µM -3% | [5]; [17] 10% | [5]; at 11.0 µM 11% | [5]; at 33.0 µM 1% | [5]; [18] 65% | [5]; at 50.0 µM 63.1% | [5]; at 100.0 µM 17% | [6]; at 1.2 µM -1% | [6]; at 3.7 µM 4% | [6]; at 11.0 µM 4% | [6]; at 33.0 µM 5% | [6]; at 100.0 µM 21% | [7]; [17] -3% | [7]; [18] 36% | [7]; at 50.0 µM 41.2% | [8]; at 1.2 µM -3% | [8]; at 3.7 µM -2% | [8]; at 11.0 µM 1% | [8]; at 33.0 µM -2% | [8]; at 100.0 µM 11% | [9]; [17] -6% | [9]; [18] 32% | [9]; at 50.0 µM 12.7% | [10]; at 1.2 µM -8% | [10]; at 3.7 µM -4% | [10]; [17] 5% | [10]; at 11.0 µM 1% | [10]; at 33.0 µM 5% | [10]; [18] 61% | [10]; at 50.0 µM 41.5% | [10]; at 100.0 µM 25% | [11]; at 1.2 µM -2% | [11]; at 3.7 µM -2% | [11]; at 11.0 µM -2% | [11]; at 33.0 µM 1% | [11]; at 100.0 µM 6% | [12]; at 1.2 µM -4% | [12]; at 3.7 µM -6% | [12]; at 11.0 µM -4% | [12]; at 33.0 µM 2% | [12]; at 100.0 µM 9% | [13]; at 1.2 µM -3% | [13]; at 3.7 µM -3% | [13]; at 11.0 µM -2% | [13]; at 33.0 µM -2% | [13]; at 100.0 µM 18% | [14]; [17] -4% | [14]; [18] 24% | [14]; at 50.0 µM 61.5% | [15]; at 1.2 µM 0% | [15]; at 3.7 µM -3% | [15]; at 11.0 µM 0% | [15]; at 33.0 µM 1% | [15]; at 100.0 µM 17%
active: [1]; at 100.0 µM 83% | [4]; [18] 87% | [4]; at 50.0 µM 89.1% | [4]; at 100.0 µM 81%

COc1cc(C2c3cc4c(cc3[C@@H](Nc3ccc(N)cc3)C3COC(=O)[C@H]23)OCO4)cc(OC)c1O (stereo partly specified)
inactive: [2]; at 1.2 µM -35% | [2]; at 3.7 µM 64% | [3]; at 1.2 µM -16% | [3]; at 3.7 µM 66% | [5]; at 1.2 µM 14% | [6]; at 1.2 µM 2% | [6]; at 33.0 µM 37% | [7]; [17] 18% | [8]; at 1.2 µM 0% | [8]; at 3.7 µM 62% | [8]; at 33.0 µM 41% | [9]; [17] 20% | [10]; at 1.2 µM -33% | [10]; at 3.7 µM 55% | [10]; [17] 22% | [11]; at 1.2 µM -1% | [11]; at 3.7 µM 42% | [12]; at 1.2 µM -4% | [13]; at 1.2 µM 16% | [15]; at 1.2 µM -11%
active: [1]; at 1.2 µM 92% | [1]; at 3.7 µM 92% | [1]; at 11.0 µM 95% | [1]; at 33.0 µM 92% | [1]; at 100.0 µM 87% | [2]; at 11.0 µM 95% | [2]; at 33.0 µM 94% | [2]; at 100.0 µM 88% | [3]; at 11.0 µM 94% | [3]; at 33.0 µM 95% | [3]; at 100.0 µM 90% | [4]; at 1.2 µM 91% | [4]; at 3.7 µM 95% | [4]; [17] 92% | [4]; at 11.0 µM 95% | [4]; at 33.0 µM 94% | [4]; [18] 95% | [4]; at 50.0 µM 82.8% | [4]; at 100.0 µM 88% | [5]; at 3.7 µM 89% | [5]; [17] 70% | [5]; at 11.0 µM 95% | [5]; at 33.0 µM 93% | [5]; [18] 96% | [5]; at 50.0 µM 90% | [5]; at 100.0 µM 88% | [6]; at 3.7 µM 71% | [6]; at 11.0 µM 95% | [6]; at 100.0 µM 92% | [7]; [18] 94% | [7]; at 50.0 µM 85.3% | [8]; at 11.0 µM 92% | [8]; at 100.0 µM 88% | [9]; [18] 90% | [9]; at 50.0 µM 85.9% | [10]; at 11.0 µM 92% | [10]; at 33.0 µM 85% | [10]; [18] 93% | [10]; at 50.0 µM 84.8% | [10]; at 100.0 µM 85% | [11]; at 11.0 µM 92% | [11]; at 33.0 µM 94% | [11]; at 100.0 µM 93% | [12]; at 3.7 µM 74% | [12]; at 11.0 µM 93% | [12]; at 33.0 µM 93% | [12]; at 100.0 µM 90% | [13]; at 3.7 µM 77% | [13]; at 11.0 µM 92% | [13]; at 33.0 µM 94% | [13]; at 100.0 µM 88% | [14]; [17] 70% | [14]; [18] 94% | [14]; at 50.0 µM 85.9% | [15]; at 3.7 µM 72% | [15]; at 11.0 µM 93% | [15]; at 33.0 µM 93% | [15]; at 100.0 µM 85%

CN(C)CCSC1=Nc2ccc(Cl)cc2C(c2ccccc2Cl)=NC1
inactive: [1]; at 1.2 µM -1% | [1]; at 3.7 µM -8% | [1]; at 11.0 µM 3% | [1]; at 33.0 µM 4% | [1]; at 100.0 µM 51% | [2]; at 1.2 µM -1% | [2]; at 3.7 µM -1% | [2]; at 11.0 µM 0% | [2]; at 33.0 µM 2% | [2]; at 100.0 µM -1% | [16]; at 1.2 µM -3% | [16]; at 3.7 µM -2% | [16]; at 11.0 µM -2% | [16]; at 33.0 µM -3% | [16]; at 100.0 µM 0% | [4]; at 1.2 µM -1% | [4]; at 3.7 µM 2% | [4]; [17] 12% | [4]; at 11.0 µM 2% | [4]; at 33.0 µM 8% | [4]; [18] 47% | [4]; at 50.0 µM 61.8% and 39.5% | [4]; at 100.0 µM 51% | [5]; at 1.2 µM -2% | [5]; at 3.7 µM -2% | [5]; [17] 3% | [5]; at 11.0 µM 0% | [5]; at 33.0 µM 9% | [5]; [18] 12% | [5]; at 50.0 µM -4.25% and -24.8%
